# Assay results from publication PMC5540273 (PLoS ONE, 2017).
# Values joined by “and” are separate entries in the source; they are usually repeats but may differ in a detail not shown here. Identical values can stand only once. Like-named read-outs stand apart in the source and are kept apart here.
# How the values were obtained:
# CAMKK1 = conditions: concentration: 1 μM, replicates: in singlicate, n = 1
# CAMKK2 = conditions: concentration: 1 μM, replicates: in singlicate, n = 1
# CASK = conditions: concentration: 1 μM, replicates: in singlicate, n = 1
# CDC2L1 = system: T1, CDC2L1; conditions: concentration: 1 μM, replicates: in singlicate, n = 1
# T1 construct: gene CDK11B
# CDC2L2 = conditions: concentration: 1 μM, replicates: in singlicate, n = 1
# CDC2L5 = system: T2, CDC2L5; conditions: concentration: 1 μM, replicates: in singlicate; n = 1
# T2 construct: gene CDK13
# CDK11 = system: T3, CDK11; conditions: concentration: 1 μM, replicates: in singlicate, n = 1
# T3 construct: gene CDK19
# CDK2 = conditions: concentration: 1 μM, replicates: in singlicate; n = 1
# CDK3 = conditions: concentration: 1 μM, replicates: in singlicate; n = 1
# CDK4-cyclinD1 = conditions: concentration: 1 μM, replicates: in singlicate; n = 1
# CDK4-cyclinD3 = conditions: concentration: 1 μM, replicates: in singlicate; n = 1
# CDK4 = conditions: concentration: 1 μM, replicates: in singlicate, n = 1
# CDK5 = conditions: concentration: 1 μM, replicates: in singlicate; n = 1
# CDK7 = conditions: concentration: 1 μM, replicates: in singlicate, n = 1
# CDK8 = conditions: concentration: 1 μM, replicates: in singlicate, n = 1
# CDK9 = conditions: concentration: 1 μM, replicates: in singlicate, n = 1
# CDKL1 = conditions: concentration: 1 μM, replicates: in singlicate, n = 1
# CDKL2 = conditions: concentration: 1 μM, replicates: in singlicate, n = 1
# CDKL3 = conditions: concentration: 1 μM, replicates: in singlicate; n = 1
# CDKL5 = conditions: concentration: 1 μM, replicates: in singlicate; n = 1
# 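Further: KINOMEscan kinase panel screen.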
structure (smiles),measurement,setting,value
Cc1ccc(NC(=O)c2ccnc(N3CCN(C)CC3)c2)cc1-c1ccc(C(=O)NCC2CC2)cc1 [GW775604],%Inh,CAMKK1,0%
same,%Inh,CAMKK2,0%
same,%Inh,CASK,10%
same,%Inh,CDC2L1,0%
same,%Inh,CDC2L2,0%
same,%Inh,CDC2L5,0%
same,%Inh,CDK11,0%
same,%Inh,CDK2,0%
same,%Inh,CDK3,34%
same,%Inh,CDK4-cyclinD1,0%
same,%Inh,CDK4-cyclinD3,0%
same,%Inh,CDK4,2%
same,%Inh,CDK5,0%
same,%Inh,CDK7,0%
same,%Inh,CDK8,0%
same,%Inh,CDK9,0%
same,%Inh,CDKL1,0%
same,%Inh,CDKL2,0%
same,%Inh,CDKL3,5%
same,%Inh,CDKL5,0%
O=C(NCCNc1ccnc(Nc2ccc(F)cc2)n1)Nc1ccccc1F [GSK1379880],%Inh,CAMKK1,0%
same,%Inh,CAMKK2,0%
same,%Inh,CASK,1%
same,%Inh,CDC2L1,0%
same,%Inh,CDC2L2,9%
same,%Inh,CDC2L5,0%
same,%Inh,CDK11,0%
same,%Inh,CDK2,0%
same,%Inh,CDK3,20%
same,%Inh,CDK4-cyclinD1,0%
same,%Inh,CDK4-cyclinD3,3%
same,%Inh,CDK4,28%
same,%Inh,CDK5,0%
same,%Inh,CDK7,0%
same,%Inh,CDK8,0%
same,%Inh,CDK9,0%
same,%Inh,CDKL1,0%
same,%Inh,CDKL2,15%
same,%Inh,CDKL3,0%
same,%Inh,CDKL5,0%
NCCNS(=O)(=O)c1ccc(-c2ccnc3[nH]ccc23)cc1 [GSK977617],%Inh,CAMKK1; 1 µM,31% and 9%
same,%Inh,CAMKK2; 1 µM,37% and 16%
same,%Inh,CASK; 1 µM,19% and 21%
same,%Inh,CDC2L1; 1 µM,0% and 14%
same,%Inh,CDC2L2; 1 µM,13% and 15%
same,%Inh,CDC2L5,0%
same,%Inh,CDK11; 1 µM,9% and 0%
same,%Inh,CDK2,0%
same,%Inh,CDK3,0%
same,%Inh,CDK4-cyclinD1,0%
same,%Inh,CDK4-cyclinD3,0%
same,%Inh,CDK4; 1 µM,34% and 27%
same,%Inh,CDK5,0%
same,%Inh,CDK7; 1 µM,85% and 74%
same,%Inh,CDK8; 1 µM,20% and 19%
same,%Inh,CDK9; 1 µM,5% and 26%
same,%Inh,CDKL1; 1 µM,10% and 1%
same,%Inh,CDKL2; 1 µM,0% and 8%
same,%Inh,CDKL3,0%
same,%Inh,CDKL5,0%
Cc1nnc(-c2ccc(C)c(-c3ccc(C(=O)Nc4ccc(NS(C)(=O)=O)cc4)cc3)c2)o1 [GW702865],%Inh,CAMKK1,0%
same,%Inh,CAMKK2,0%
same,%Inh,CASK,23%
same,%Inh,CDC2L1,0%
same,%Inh,CDC2L2,8%
same,%Inh,CDC2L5,0%
same,%Inh,CDK11,0%
same,%Inh,CDK2,0%
same,%Inh,CDK3,1%
same,%Inh,CDK4-cyclinD1,36%
same,%Inh,CDK4-cyclinD3,0%
same,%Inh,CDK4,0%
same,%Inh,CDK5,0%
same,%Inh,CDK7,0%
same,%Inh,CDK8,28%
same,%Inh,CDK9,0%
same,%Inh,CDKL1,5%
same,%Inh,CDKL2,18%
same,%Inh,CDKL3,0%
same,%Inh,CDKL5,0%
O=C1Cc2cc(Nc3nc(NCc4cccc(S(=O)(=O)C(F)(F)F)c4)ncc3C(F)(F)F)ccc2N1,%Inh,CAMKK1,9%
same,%Inh,CAMKK2,3%
same,%Inh,CASK,0%
same,%Inh,CDC2L1,9%
same,%Inh,CDC2L2,0%
same,%Inh,CDC2L5,12%
same,%Inh,CDK11,8%
same,%Inh,CDK2,0%
same,%Inh,CDK3,0%
same,%Inh,CDK4-cyclinD1,5%
same,%Inh,CDK4-cyclinD3,0%
same,%Inh,CDK4,27%
same,%Inh,CDK5,14%
same,%Inh,CDK7,4%
same,%Inh,CDK8,3%
same,%Inh,CDK9,10%
same,%Inh,CDKL1,21%
same,%Inh,CDKL2,4%
same,%Inh,CDKL3,3%
same,%Inh,CDKL5,18%
